Test [1] addresses Acetylcholinesterase (Homo sapiens) (UniProt P22303). The test can be described thus: Acetylcholinesterase (AChE) small molecule antagonists: colormetric cell-based qHTS assay (AID 1347395). Also: nearly all actives have a fitted effect of over 30% in size. Also: potency is read from the fitted curve at half-maximal effect. The gist of the method:
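Endogenous AChE of human neuroblastoma SH-SY5Y cells was measured with an Ellman-type DTNB/acetylthiocholine mix. Compound pretreatment lasted 30 min at 37 C; substrate reaction ran 90 min at 37 C.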

The target is the same in test [2]. The test can be described thus: Acetylcholinesterase (AChE) small molecule antagonists: enzyme-based qHTS assay (AID 1347397). Also: nearly all actives have a fitted effect of over 55% in size. Also: potency is read from the fitted curve at half-maximal effect. The note with it: Potency: AChE enzyme activity inhibition; outcome: AChE enzyme activity inhibition. The essentials:
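Tox21 library chemicals are tested in qHTS format against recombinant human AChE. The enzyme, dispensed at 50 mU/mL, sits with compound for 30 min at room temperature. A DTNB–acetylthiocholine cocktail follows, and colour is read after 10 min.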
Background: In qHTS, concentration-response curves come from the screen itself.

Test [3] shares this target. The test can be described thus: Acetylcholinesterase (AChE) small molecule antagonists: fluorescence cell-based qHTS assay (AID 1347398). Also: nearly all actives have a fitted effect of over 50% in size. Also: potency is read from the fitted curve at half-maximal effect. Particulars: Potency: AChE activity; outcome: AChE activity. The essentials: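 Cellular AChE inhibition: SH-SY5Y cells treated with test chemical for 30 min at 37 C, then acetylthiocholine hydrolysis followed over 40 min at room temperature via thiocholine-reactive Thiolite Green fluorescence (490/520 nm).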

Test [4] shares this target. The test can be described thus: Acetylcholinesterase (AChE) small molecule antagonists: enzyme-based qHTS assay with human liver microsomes (AID 1347399). Also: nearly all actives have a fitted effect of over 60% in size. The note with it: Potency: qHTS inhibition; outcome: qHTS inhibition. The gist of the method:
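Recombinant human AChE (50 mU/mL in the enzyme mix) and human liver microsomes (0.25 mg/mL final) were preincubated with compound and NADPH (0.25 mg/mL final) for 30 min at 37 C. Acetylthiocholine/DTNB was then added; thiocholine was read colorimetrically after 10 min at room temperature.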

SMILES strings stand for the structures. Where “and” joins values, the source holds several entries; their conditions need not be identical. Equal values may be shown once. Records with an inconclusive call do not appear. The source holds several records for some structures; these can differ, active in one and inactive in another. Calls of active or inactive are those of the source. Calls follow the shape of the full dose curve.
% is scaled to controls: 0 for no effect and ±100 for the full control effect.

Sequence of Acetylcholinesterase (Homo sapiens) (P22303 whole entry, looked up): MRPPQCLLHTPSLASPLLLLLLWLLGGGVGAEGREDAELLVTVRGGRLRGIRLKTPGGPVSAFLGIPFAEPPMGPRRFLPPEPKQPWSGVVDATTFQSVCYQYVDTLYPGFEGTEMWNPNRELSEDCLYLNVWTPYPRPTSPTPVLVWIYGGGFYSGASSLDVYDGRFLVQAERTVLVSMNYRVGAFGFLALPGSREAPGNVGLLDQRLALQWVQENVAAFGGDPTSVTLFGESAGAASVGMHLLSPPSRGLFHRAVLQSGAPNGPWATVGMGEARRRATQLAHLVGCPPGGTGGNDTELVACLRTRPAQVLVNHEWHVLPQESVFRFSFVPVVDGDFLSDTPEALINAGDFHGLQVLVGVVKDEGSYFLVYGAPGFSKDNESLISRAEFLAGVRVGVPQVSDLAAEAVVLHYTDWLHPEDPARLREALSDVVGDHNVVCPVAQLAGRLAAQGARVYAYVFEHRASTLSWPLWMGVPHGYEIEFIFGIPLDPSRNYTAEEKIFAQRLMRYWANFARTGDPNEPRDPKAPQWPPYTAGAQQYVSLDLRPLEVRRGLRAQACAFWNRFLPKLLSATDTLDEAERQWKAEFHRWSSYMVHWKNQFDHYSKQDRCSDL

Consider `Cc1cc(C(=C2C=CC(=Nc3ccc(S(=O)(=O)O)cc3S(=O)(=O)O)C=C2)c2ccc(Nc3ccc(S(=O)(=O)O)cc3)cc2)ccc1N`, for which the Potency result in test [1], in test [2], in test [3] and in test [4] was “inactive” in each case.

For the compound `Cc1cc(=O)n(-c2ccccc2)n1C`, the Potency entry in test [1], in test [2], in test [3] and in test [4] was “inactive” throughout.

For the compound `O=c1ccc2ccccc2o1`, the Potency entry in test [1], in test [2], in test [3] and in test [4] was “inactive” each time.

Take `CC12CCC(CC1)C(C)(C)O2`: the Potency entry in test [1], in test [2], in test [3] and in test [4] was “inactive” throughout.

For `CC1(C)Cc2cccc(N)c2O1`, the Potency result in test [1], in test [2], in test [3] and in test [4] was “inactive” in each case.

Take `O=C(O)[C@H](O)[C@@H](O)[C@H](O)[C@H](O)CO`: the Potency entry in test [1], in test [2], in test [3] and in test [4] was “inactive” throughout.

Turning to `CCCCC/C=C\C/C=C\CCCCCCCC(=O)OC`, the Potency entry in test [1], in test [2], in test [3] and in test [4] was “inactive” throughout.

As for `Cc1ccc(C(=O)c2ccc(CC(=O)O)n2C)cc1`, the Potency entry in test [1], in test [2], in test [3] and in test [4] was “inactive” throughout.

Turning to `Cc1ccccc1OCC1CO1` (stereo not given), the Potency entry in test [1], in test [2], in test [3] and in test [4] was “inactive” throughout.

Consider `CC[C@H](C)[C@@H](C(=O)O)n1sc2ccccc2c1=O`, for which the Potency entry in test [1], in test [2], in test [3] and in test [4] was “inactive” in each case.

Consider `CCCS(=O)c1ccc2nc(NC(=O)OC)[nH]c2c1` (stereo not given), for which the Potency result in test [1], in test [2], in test [3] and in test [4] was “inactive” throughout.

Regarding `COC(=O)NN`, the Potency result in test [1], in test [2], in test [3] and in test [4] was “inactive” throughout.

In the case of `CCC(C)OC(=O)c1ccc(O)cc1` (stereo not given), the Potency result in test [1], in test [2], in test [3] and in test [4] was “inactive” each time.

Turning to `Nc1ccc([N+](=O)[O-])c(C(F)(F)F)c1`, the Potency entry in test [1], in test [2], in test [3] and in test [4] was “inactive” throughout.

As to `C=COC(=O)C(C)(CC)CCC(C)C` (stereo not given), the Potency entry in test [1], in test [2], in test [3] and in test [4] was “inactive” throughout.

`O=S(=O)(O)c1cccc2c(S(=O)(=O)O)cccc12`: the Potency result in test [1], in test [2], in test [3] and in test [4] was “inactive” in each case.

For the compound `CCCCC1CCC(=O)O1` (stereo not given), the Potency result in test [1], in test [2], in test [3] and in test [4] was “inactive” throughout.

In the case of `CCN(Cc1cccc(S(=O)(=O)O)c1)c1ccccc1`, the Potency entry in test [1], in test [2], in test [3] and in test [4] was “inactive” in each case.

Regarding `COc1cc(NS(=O)(=O)c2ccc(N)cc2)nc(OC)n1`, the Potency result in test [1], in test [2], in test [3] and in test [4] was “inactive” throughout.

As for `Cc1ccc2oc(CN(Cc3ccccc3)C(=O)Nc3c(F)cc(F)cc3F)c(-c3ccc(Cl)cc3)c2c1`, the Potency result in test [1], in test [2], in test [3] and in test [4] was “inactive” each time.

Regarding `CCCCCCCCCCCCCC[N+](C)(C)Cc1ccccc1`, the Potency in test [1] is 64.3 µM (active) and inactive; in test [2] it was 64.3 µM (active); in test [3] it was 36.2 µM (active) and 30.9 µM (active) and 15.8 mM (active). The Potency result in test [4] was “inactive”.

Consider `CCCCCCCCCCCCCCO`, for which the Potency result in test [1], in test [2], in test [3] and in test [4] was “inactive” in each case.

Take `OCC(CO)(CBr)CBr`: the Potency entry in test [1], in test [2], in test [3] and in test [4] was “inactive” throughout.

Turning to `CC/C=C\CCCCCO`, the Potency entry in test [1], in test [2], in test [3] and in test [4] was “inactive” throughout.

Regarding `C=Cc1c(C)c2cc3[nH]c(cc4nc(cc5nc(cc1[nH]2)C(C)=C5CCC(=O)O)C(CCC(=O)O)=C4C)c(C)c3C=C`, the Potency entry in test [1], in test [2], in test [3] and in test [4] was “inactive” each time.

Turning to `CCO[Si](CCCNC(N)=O)(OCC)OCC`, the Potency entry in test [1], in test [2], in test [3] and in test [4] was “inactive” throughout.

`Cc1occc(=O)c1O`: the Potency entry in test [1], in test [2], in test [3] and in test [4] was “inactive” throughout.

As for `CC(=O)N[C@@H](CS)C(=O)O`, the Potency result in test [1], in test [2], in test [3] and in test [4] was “inactive” throughout.

As to `CC/C=C\C/C=C\C/C=C\CCCCCCCC(=O)O`, the Potency entry in test [1], in test [2], in test [3] and in test [4] was “inactive” each time.

On to `NC(=O)CC[C@@H]1NC(=O)[C@H](Cc2ccccc2)NC(=O)[C@H](Cc2ccc(O)cc2)NC(=O)CCSSC[C@@H](C(=O)N2CCC[C@H]2C(=O)N[C@@H](CCCN=C(N)N)C(=O)NCC(N)=O)NC(=O)[C@H](CC(N)=O)NC1=O`, for which the Potency entry in test [1], in test [2], in test [3] and in test [4] was “inactive” in each case.

For the compound `O=S1(=O)OC(c2ccc(O)cc2)(c2ccc(O)cc2)c2ccccc21`, the Potency result in test [1], in test [2], in test [3] and in test [4] was “inactive” in each case.

As for `CC(C)COC(=O)c1ccccc1`, the Potency result in test [1], in test [2], in test [3] and in test [4] was “inactive” each time.

Take `C=CC/C=C/C`: the Potency result in test [1], in test [2], in test [3] and in test [4] was “inactive” in each case.

Consider `Cc1ccccc1N=C(N)Nc1ccccc1C`, for which the Potency result in test [1], in test [2], in test [3] and in test [4] was “inactive” throughout.

Turning to `O=C1Nc2ccc([N+](=O)[O-])cc2C1=O`, the Potency result in test [1], in test [2], in test [3] and in test [4] was “inactive” each time.

Consider `COC(=O)C1=C(C)NC(C)=C(C(=O)OCCc2ccc(N3CCN(C(c4ccccc4)c4ccccc4)CC3)cc2)C1c1cccc([N+](=O)[O-])c1` (stereo not given), for which the Potency entry in test [1], in test [2], in test [3] and in test [4] was “inactive” each time.

With `Oc1c(Cl)cc(Cl)c(Cl)c1Cl`, the Potency entry in test [1], in test [2], in test [3] and in test [4] was “inactive” throughout.

With `c1ccc2[nH]cnc2c1`, the Potency result in test [1], in test [2], in test [3] and in test [4] was “inactive” throughout.

As to `COc1ccc(OC)cc1`, the Potency entry in test [1], in test [2], in test [3] and in test [4] was “inactive” in each case.

Regarding `CC(=O)C(=O)CC(C)C`, the Potency entry in test [1], in test [2], in test [3] and in test [4] was “inactive” in each case.

As for `CCc1occc(=O)c1O`, the Potency entry in test [1], in test [2], in test [3] and in test [4] was “inactive” throughout.

On to `CCN(CC)c1ccc(C(=C2C=CC(=[N+](CC)CC)C=C2)c2ccc(S(=O)(=O)O)cc2S(=O)(=O)[O-])cc1`, for which the Potency result in test [1], in test [2], in test [3] and in test [4] was “inactive” throughout.

Consider `N#Cc1nc(Cl)c(Cl)c(Cl)c1Cl`, for which the Potency entry in test [1], in test [2], in test [3] and in test [4] was “inactive” each time.

Consider `CC#N`, for which the Potency entry in test [1], in test [2], in test [3] and in test [4] was “inactive” in each case.

For the compound `COC(=O)Nc1nc2ccc(Sc3ccccc3)cc2[nH]1`, the Potency entry in test [1], in test [2], in test [3] and in test [4] was “inactive” throughout.

Consider `O=[N+]([O-])c1cccc(Cl)c1`, for which the Potency entry in test [1], in test [2], in test [3] and in test [4] was “inactive” each time.

Turning to `CCC(C)(CCC(C)C)C(=O)[O][Sn]([CH3])([CH3])[O]C(=O)C(C)(CC)CCC(C)C` (stereo not given), the Potency entry in test [1], in test [2], in test [3] and in test [4] was “inactive” each time.

Turning to `Cc1ccc2c(ccc3ccccc32)c1`, the Potency entry in test [1], in test [2], in test [3] and in test [4] was “inactive” throughout.

Consider `COc1ccccc1/C=C/C=O`, for which the Potency entry in test [1], in test [2], in test [3] and in test [4] was “inactive” each time.

Turning to `CC1=CC(=O)CCC1`, the Potency entry in test [1], in test [2], in test [3] and in test [4] was “inactive” in each case.

Regarding `CC(C)COC(=O)c1ccc(N)cc1`, the Potency result in test [1], in test [2], in test [3] and in test [4] was “inactive” in each case.

In the case of `CCOC(=O)C(C)Oc1ccc(Oc2cnc3cc(Cl)ccc3n2)cc1` (stereo not given), the Potency entry in test [1], in test [2], in test [3] and in test [4] was “inactive” each time.

Consider `NC(=O)CCCCC1CCSS1` (stereo not given), for which the Potency entry in test [1], in test [2], in test [3] and in test [4] was “inactive” throughout.

With `CC(=O)c1ccc(S(=O)(=O)NC(=O)NC2CCCCC2)cc1`, the Potency result in test [1], in test [2], in test [3] and in test [4] was “inactive” in each case.

Consider `Oc1ccc(Cl)c2cccnc12`, for which the Potency entry in test [1], in test [2], in test [3] and in test [4] was “inactive” each time.

As for `NC(N)=S`, the Potency result in test [1], in test [2], in test [3] and in test [4] was “inactive” each time.

In the case of `CCCCCC1C(=O)CCC1CC(=O)OC` (stereo not given), the Potency result in test [1], in test [2], in test [3] and in test [4] was “inactive” each time.

Consider `O=C(O)O`, for which the activity, negative = inhibition in test [1] is -0.194% [at 10.5 µM] (inactive). Moreover, the activity change, negative = inhibition in test [2] is 0.136% [at 10.5 µM] (inactive); in test [3], 2.47% [at 10.5 µM] (inactive); in test [4], -6.48% [at 10.5 µM] (inactive).

As to `c1ccc(Cc2ccccc2)cc1`, the Potency entry in test [1], in test [2], in test [3] and in test [4] was “inactive” each time.

In the case of `NC(=O)NC(N)=O`, the Potency result in test [1], in test [2], in test [3] and in test [4] was “inactive” in each case.

Source of the values: PubChem BioAssay (Tox21).
